Several values for one entry are separate records, joined by “and”; a condition that tells them apart may be missing. Equal entries are not always repeated. Inconclusive results are not listed. Activity calls are given as the source filed them. Rule for the calls, unless noted: active = hit-call score of the fitted dose curve at least 0.9, where 1 is the maximum; inactive = score below 0.9.
What was measured:
[1] = ATG_XTT_Cytotoxicity: Cytotoxicity Assessment in the Attagene TRANS-FACTORIAL HepG2 Assay (AID 2283584; active = hit-call score of the fitted dose curve at least 0.9, where 1 is the maximum;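 for AC50: cells exposed to compound for 24 h before reading; active means loss of viability signal versus DMSO baseline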)
Method in brief: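 Cells: human HepG2, transiently transfected with MRTU reporter constructs. Exposure 24 h. Readout: XTT, cell number. Baseline/neg ctrl DMSO; loss-of-signal scored.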

[2] = read-out: Nuclear factor erythroid 2-related factor 2 (Homo sapiens) (UniProt Q16236); experiment: LTEA_HepaRG_NFE2L2: Life Technologies and Expression Analysis (LTEA) Assay for Nuclear factor erythroid 2-related factor 2 (NFE2L2) Transcription Factor using HepaRG (AID 2283527); details: mRNA level, 48 h; actives raise or lower the signal
Method in brief: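 Human liver HepaRG line treated in duplicate for 48 h with an eight-point series topping at 100 uM. Gene expression of NFE2L2 by qRT-PCR, bidirectionally fitted against the vehicle control.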

[3] = read-out: succinate dehydrogenase complex iron sulfur subunit B (SDHB), SDHB (gene 6390); experiment: LTEA_HepaRG_SDHB: Life Technologies and Expression Analysis (LTEA) Assay for succinate dehydrogenase complex iron sulfur subunit B (SDHB) using HepaRG (AID 2283528); details: mRNA level, 48 h; actives raise or lower the signal
Method in brief: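 A human HepaRG culture in serum-free induction medium received test chemicals for 48 h over an eight-point range capped at 100 uM. SDHB expression change was quantified by qRT-PCR.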

[4] = read-out: Signal transducer and activator of transcription 3 (Homo sapiens) (UniProt P40763); experiment: LTEA_HepaRG_STAT3: Life Technologies and Expression Analysis (LTEA) Assay for Signal transducer and activator of transcription (STAT3) using HepaRG (AID 2283529); details: mRNA level, 48 h; actives raise or lower the signal
Method in brief: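 In this transcriptional endpoint, HepaRG cultures receive test chemicals at up to 100 uM for 48 h, tested in duplicate. STAT3 mRNA is normalized to ACTB, GAPDH and POLR2A.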

[5] = read-out: solute carrier (SLCO1B1), SLCO1B1 (gene 10599); experiment: LTEA_HepaRG_SLCO1B1: Life Technologies and Expression Analysis (LTEA) Assay for solute carrier (SLCO1B1) using HepaRG (AID 2283530); details: mRNA level, 48 h; actives raise or lower the signal
Method in brief: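 HepaRG, serum-free induction medium, 48 h dosing, 8-pt half-log from 100 uM, 0.5% DMSO vehicle, duplicates. Readout: SLCO1B1 mRNA, qRT-PCR, ACTB/GAPDH/POLR2A normalization; up or down fit vs DMSO.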

[6] = read-out: sulfotransferase 2A1 (SULT2A1), SULT2A1 (gene 6822); experiment: LTEA_HepaRG_SULT2A1: Life Technologies and Expression Analysis (LTEA) Assay for sulfotransferase 2A1 (SULT2A1) using HepaRG (AID 2283531); details: mRNA level, 48 h; actives raise or lower the signal
Method in brief: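 Transcript levels of SULT2A1, quantified by qRT-PCR and normalized to three housekeeping genes, serve as the readout. Human HepaRG cultures receive test chemicals for 48 h at up to 100 uM in half-log steps, with 0.5% DMSO vehicle.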

[7] = read-out: Transforming Growth Factor (TGFA), TGFA (gene 7039); experiment: LTEA_HepaRG_TGFA: Life Technologies and Expression Analysis (LTEA) Assay for Transforming Growth Factor (TGFA) using HepaRG (AID 2283532); details: mRNA level, 48 h; actives raise or lower the signal
Method in brief: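 Gene expression of TGFA was quantified by qRT-PCR after human HepaRG cells were treated for 48 h with test chemicals (eight concentrations, highest 100 uM, 0.5% DMSO). Activity in either direction was fitted relative to DMSO.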

[8] = read-out: Transforming Growth Factor (TGFB1), TGFB1 (gene 7040); experiment: LTEA_HepaRG_TGFB1: Life Technologies and Expression Analysis (LTEA) Assay for Transforming Growth Factor (TGFB1) Transporter using HepaRG (AID 2283533); details: mRNA level, 48 h; actives raise or lower the signal
Method in brief: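 HepaRG, 48 h post-plating, switched to serum-free induction medium; chemicals 100 uM top, half-log, 8 pts, 0.5% DMSO, dup; 48 h exposure; RNA → Fluidigm TaqMan qRT-PCR; norm ACTB/GAPDH/POLR2A; bidirectional fit vs DMSO.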

TIMP1, TIMP1 (gene 7076) = experiment: LTEA_HepaRG_TIMP1: Life Technologies and Expression Analysis (LTEA) Assay for TIMP1 using HepaRG (AID 2283534); details: mRNA level, 48 h; actives raise or lower the signal
Method in brief: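 Readout is TIMP1 mRNA level measured by qRT-PCR and normalized to three housekeeping genes. Human HepaRG cells were treated for 48 h in duplicate at eight concentrations up to 100 uM (0.5% DMSO); gain or loss fitted against DMSO.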

[9] = read-out: Tumor necrosis factor receptor 1 (TNFRSF1A), TNFRSF1A (gene 7132); experiment: LTEA_HepaRG_TNFRSF1A: Life Technologies and Expression Analysis (LTEA) Assay for Tumor necrosis factor receptor 1 (TNFRSF1A) using HepaRG (AID 2283535); details: mRNA level, 48 h; actives raise or lower the signal
Method in brief: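 Read-out is TNFRSF1A transcript level by TaqMan qRT-PCR, normalized to three housekeeping genes, scored as gain or loss of signal versus 0.5% DMSO. Human HepaRG cells received test chemicals for 48 h at up to 100 uM (half-log series).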

[10] = read-out: Thyroid Hormone Responsive (THRSP), THRSP (gene 7069); experiment: LTEA_HepaRG_THRSP: Life Technologies and Expression Analysis (LTEA) Assay for Thyroid Hormone Responsive (THRSP) using HepaRG (AID 2283536); details: mRNA level, 48 h; actives raise or lower the signal
Method in brief: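 Cell model: human HepaRG, approx. 100,000 cells/well, 0.5% DMSO vehicle. Exposure lasts 48 h; phenobarbital 1 mM serves as induction positive control. Gene expression is measured by qRT-PCR against three endogenous control genes.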

[11] = read-out: UDP glucuronosyltransferase (UGT1A1), UGT1A1 (gene 54658); experiment: LTEA_HepaRG_UGT1A1: Life Technologies and Expression Analysis (LTEA) Assay for UDP glucuronosyltransferase (UGT1A1) using HepaRG (AID 2283538); details: mRNA level, 48 h; actives raise or lower the signal
Method in brief: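 mRNA induction or loss of UGT1A1, by TaqMan qRT-PCR, in duplicate HepaRG wells after 48 h exposure to half-log dilutions topping at 100 uM; DMSO (0.5%) served as baseline.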

[12] = read-out: X-box binding protein 1 (XBP1), XBP1 (gene 7494); experiment: LTEA_HepaRG_XBP1: Life Technologies and Expression Analysis (LTEA) Assay for X-box binding protein 1 (XBP1) using HepaRG (AID 2283540); details: mRNA level, 48 h; actives raise or lower the signal
Method in brief: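 Transcript levels of XBP1, measured by qRT-PCR and normalised to three housekeeping genes, were fitted bidirectionally relative to 0.5% DMSO controls. Human HepaRG cells received eight-point half-log dilutions from 100 uM for 48 h.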

[13] = LTEA_HepaRG_LDH_cytotoxicity: Cytotoxicity Assessment in the Life Technologies and Expression Analysis (LTEA) Assay (AID 2283563; active = hit-call score of the fitted dose curve at least 0.9, where 1 is the maximum;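 for AC50: LDH activity released into spent culture medium as a marker of cell death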)
Method in brief: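 Cells were thawed and plated for 48 h. Medium was then replaced with serum-free induction medium. Chemicals (8 half-log points, maximum 100 uM, 0.5% DMSO) were added in duplicate for 48 h, after which spent medium was assayed for LDH.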

[14] = read-out: Cellular tumor antigen p53 (Homo sapiens) (UniProt P04637); experiment: LTEA_HepaRG_TP53: Life Technologies and Expression Analysis (LTEA) Assay for Tumor Protein P53 (TP53) using HepaRG (AID 2283537); details: mRNA level, 48 h; actives raise or lower the signal
Method in brief: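 Gain or loss of TP53 mRNA signal is scored relative to 0.5% DMSO after 48 h chemical treatment of HepaRG liver cells, tested in duplicate at eight half-log concentrations up to 100 uM.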

Measured: AC50

Chain of Nuclear factor erythroid 2-related factor 2 (Homo sapiens) (Q16236 whole entry, looked up): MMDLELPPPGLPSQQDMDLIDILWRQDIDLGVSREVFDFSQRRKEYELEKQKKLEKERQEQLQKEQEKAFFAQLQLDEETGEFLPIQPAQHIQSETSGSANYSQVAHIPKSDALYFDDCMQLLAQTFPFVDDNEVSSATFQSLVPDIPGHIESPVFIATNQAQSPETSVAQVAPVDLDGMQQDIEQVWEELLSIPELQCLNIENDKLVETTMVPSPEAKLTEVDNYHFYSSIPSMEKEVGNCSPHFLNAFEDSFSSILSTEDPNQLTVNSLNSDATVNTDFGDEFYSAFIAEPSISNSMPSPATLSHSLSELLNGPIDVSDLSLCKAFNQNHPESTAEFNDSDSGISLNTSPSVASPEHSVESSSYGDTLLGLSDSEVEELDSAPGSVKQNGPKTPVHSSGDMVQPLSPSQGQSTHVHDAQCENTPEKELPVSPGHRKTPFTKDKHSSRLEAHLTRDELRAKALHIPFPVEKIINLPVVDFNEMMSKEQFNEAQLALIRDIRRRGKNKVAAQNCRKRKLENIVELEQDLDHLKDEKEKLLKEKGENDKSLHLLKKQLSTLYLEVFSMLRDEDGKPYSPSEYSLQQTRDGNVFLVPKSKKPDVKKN
Chain of Signal transducer and activator of transcription 3 (Homo sapiens) (P40763 whole entry, looked up): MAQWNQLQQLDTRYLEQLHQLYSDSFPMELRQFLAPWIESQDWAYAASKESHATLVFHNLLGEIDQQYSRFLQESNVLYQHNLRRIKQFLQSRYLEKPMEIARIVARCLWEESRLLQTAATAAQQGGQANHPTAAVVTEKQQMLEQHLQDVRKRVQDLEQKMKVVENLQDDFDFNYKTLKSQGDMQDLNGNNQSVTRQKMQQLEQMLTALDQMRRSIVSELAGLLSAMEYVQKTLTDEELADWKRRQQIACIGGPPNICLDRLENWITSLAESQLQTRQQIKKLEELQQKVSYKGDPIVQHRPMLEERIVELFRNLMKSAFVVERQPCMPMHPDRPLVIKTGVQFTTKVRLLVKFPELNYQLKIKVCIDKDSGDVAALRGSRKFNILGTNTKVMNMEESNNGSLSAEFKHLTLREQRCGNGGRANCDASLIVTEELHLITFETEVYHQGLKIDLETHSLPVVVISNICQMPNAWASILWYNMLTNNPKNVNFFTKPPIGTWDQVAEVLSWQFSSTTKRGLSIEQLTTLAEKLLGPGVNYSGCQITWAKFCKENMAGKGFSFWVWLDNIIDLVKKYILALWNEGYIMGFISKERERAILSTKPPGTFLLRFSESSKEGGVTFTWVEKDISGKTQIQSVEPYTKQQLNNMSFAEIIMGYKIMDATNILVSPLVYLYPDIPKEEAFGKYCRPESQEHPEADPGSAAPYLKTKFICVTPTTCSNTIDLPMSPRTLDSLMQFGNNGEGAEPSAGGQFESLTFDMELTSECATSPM
Chain of Cellular tumor antigen p53 (Homo sapiens) (P04637 whole entry, looked up): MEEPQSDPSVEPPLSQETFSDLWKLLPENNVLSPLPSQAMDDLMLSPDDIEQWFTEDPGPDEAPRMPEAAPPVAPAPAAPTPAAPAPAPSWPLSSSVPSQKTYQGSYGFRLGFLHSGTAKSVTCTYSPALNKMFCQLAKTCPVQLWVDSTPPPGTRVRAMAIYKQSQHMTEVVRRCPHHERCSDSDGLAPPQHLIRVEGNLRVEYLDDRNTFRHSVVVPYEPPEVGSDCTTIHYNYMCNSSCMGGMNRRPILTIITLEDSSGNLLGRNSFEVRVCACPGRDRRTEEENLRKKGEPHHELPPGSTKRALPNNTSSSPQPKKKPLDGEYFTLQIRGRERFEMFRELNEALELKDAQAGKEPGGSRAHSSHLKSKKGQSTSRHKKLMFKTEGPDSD

CC1(C)COP(Oc2ccccc2)OC1
inactive: [1]

CN(C1CCCCC1)C1CCCCC1
inactive: [1]

Clc1cccc(Cl)c1Cl
not listed: [1] | [14]
inactive: all other assays above

CN(C)C(=S)S
not listed: [14]
inactive: all other assays above

O=C1C=CC(=O)c2ccccc21
active: [1] 49.2 µM

Cc1cc(C)cc(C)c1
not listed: [14]
inactive: all other assays above

CC(C)(C)c1ccccc1O
active: [11] 4.14 µM
not listed: [14]
inactive: all other assays above

Oc1c(Cl)cc(Cl)cc1Cl
active: [14] 50 µM
not listed: [1] | [2] | [13]
inactive: all other assays above

O=C(O)C1(c2ccc3c(c2)OC[C@H](Cc2ccc(-c4ccccc4)cc2)[C@H]3O)CCCC1
active: [3] 81.6 µM | [8] 77.5 µM | TIMP1, TIMP1 (gene 7076) 78.8 µM | [13] 77.6 µM
not listed: [1] | [14]
inactive: all other assays above

COc1ccccc1N
not listed: [14]
inactive: all other assays above

Cc1ccc(CCl)cc1
inactive: [1]

Cc1ccccc1OP(=O)(Oc1ccccc1)Oc1ccccc1
inactive: [1]

COc1ccc([N+](=O)[O-])cc1O
inactive: [1]

N#Cc1ccccc1Cl
inactive: [1]

CC(C)CP(=S)(S)CC(C)C
inactive: [1]

N#Cc1ccccc1N
inactive: [1]

CCOC(=O)c1ccccc1S(=O)(=O)NC(=O)Nc1nc(Cl)cc(OC)n1
inactive: [1]

Cc1ccc(OP(=O)(Oc2ccc(C)cc2C)Oc2ccc(C)cc2C)c(C)c1
inactive: [1]

C[As+](C)(C)CC(=O)[O-]
inactive: [1]

C1CN2CCN1CC2
inactive: [1]

OCCN(CCO)CCO
not listed: [14]
inactive: all other assays above

CC(C)O.CC(C)O.OCCN(CCO)CCO.OCCN(CCO)CCO.[Ti]
not listed: [13] | [14]
inactive: all other assays above

c1ccc2sc(SNC3CCCCC3)nc2c1
inactive: [1]

Oc1cc(Cl)c(Cl)cc1Cl
active: [13] 84.8 µM
not listed: [14]
inactive: all other assays above

NC(=O)CCl
inactive: [1]

[Cl][Sn]([c]1ccccc1)([c]1ccccc1)[c]1ccccc1
active: [1] 1.73 µM and 986 nM

CCCCCCCCCCCCc1cccc(S(=O)(=O)O)c1
active: [2] 45 µM | [7] 45 µM | [8] 45 µM | [10] 66.9 µM | [11] 22.9 µM | [1] 139 µM
not listed: [14]
inactive: all other assays above

O=C/C(Cl)=C(/Cl)C(=O)O
inactive: [1]

C[C@@H]1O[C@@H](O[C@H]2C[C@@H](O)[C@]3(CO)[C@H]4[C@H](O)C[C@]5(C)[C@@H](C6=CC(=O)OC6)CC[C@]5(O)[C@@H]4CC[C@]3(O)C2)[C@H](O)[C@H](O)[C@H]1O
inactive: [1]

O=C(O)COc1cc(Cl)c(Cl)cc1Cl
inactive: [1]

CCOC(=O)Cc1ccccc1
inactive: [1]

O=C(N[C@H]1CN2CCC1CC2)c1ccc2c(c1)OCCO2
not listed: [1] | [14]
inactive: all other assays above
